Screening data: PubChem BioAssay, National Center for Advancing Translational Sciences (NCATS)
ALDH1A1 inh = inhibitors of human aldehyde dehydrogenase 1A1; P00352; Purified ALDH1A1, NADH fluorescence, propionaldehyde substrate; Potency, µM (series often up to 75.3 µM), without a hit: at the highest dose activity, negative = inhibition, most hits filed as inhibitors; 7.3% of 220,000 active; AID 1030;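 further: potency means the concentration at half of the fitted maximal effect; plate controls were no enzyme wells and a reference inhibitor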
Target sequence (P00352 whole entry, looked up): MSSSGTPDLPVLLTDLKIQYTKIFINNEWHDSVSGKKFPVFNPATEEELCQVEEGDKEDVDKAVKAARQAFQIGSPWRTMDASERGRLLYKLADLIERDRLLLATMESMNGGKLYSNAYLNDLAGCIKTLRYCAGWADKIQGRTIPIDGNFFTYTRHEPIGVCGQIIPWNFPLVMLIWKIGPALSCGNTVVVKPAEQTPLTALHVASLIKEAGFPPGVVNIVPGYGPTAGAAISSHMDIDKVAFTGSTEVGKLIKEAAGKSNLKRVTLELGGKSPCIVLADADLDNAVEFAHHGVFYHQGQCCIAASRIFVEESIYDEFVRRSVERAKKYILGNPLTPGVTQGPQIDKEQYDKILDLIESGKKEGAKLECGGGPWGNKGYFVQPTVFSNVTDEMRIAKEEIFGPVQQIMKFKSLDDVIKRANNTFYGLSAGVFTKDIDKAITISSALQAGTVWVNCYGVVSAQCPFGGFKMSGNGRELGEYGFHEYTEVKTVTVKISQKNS
IMPase Li cell = cell-permeable IMPase inhibitors with lithium potentiation; CHO-M1 cells, IP1 TR-FRET (IP-One), carbachol + lithium; Potency, µM (highest dose often 59.4 µM), for the others: at the highest dose activity, negative = IMPase inhibition, usual class: inhibitors; 0.35% of 210,000 active; active means well fitted curve in the direction sought with a large enough effect; inconclusive means small, poorly fitted or top-dose-only effect, or another doubt; inactive means no such curve, though single readings can be large; an effect the other way counts as inactive or inconclusive;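 further: IP1 builds up when IMPase is blocked and the TR-FRET signal falls; potency means the concentration at half of the fitted maximal effect; plate controls were basal vehicle for no effect and high inhibitor control for full effect; nearly all actives have a fitted effect of over 50% in size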
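Test compounds were applied to CHO-M1 cells previously cultured for 16–30 h at 2000 per well. A small lithium amount accompanied them; after 30 min at 37C, IP1 was quantified by TR-FRET.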
HPGD block = blocks human HPGD enzyme activity; purified HPGD, NADH fluorescence kinetic, PGE2 substrate; AID 894; 4.3% of 150,000 active; P15428; Potency, µM, inactives show at the highest dose activity change, negative = inhibition, hits mostly inhibitors; further: potency means the concentration at half of the fitted maximal effect
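NADH formation kinetics: reaction with 30 uM PGE2 and 1 mM NAD+ (final), 20 nM enzyme, Tris-HCl pH 8 with Tween 20, after 15 min compound preincubation at room temperature. Fluorescence change, last versus first of five reads.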
PNC inhibitor = inhibitors of perinucleolar compartment assembly; activity change (PNC), negative = inhibition, % at 10 µM; PC3M PTB-GFP, PNC prevalence imaging, 16 h; active compounds read low; AID 2417; 3.1% of 140,000 active;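 active means readout at or below -70, meaning at least 70% loss of cells showing the perinucleolar compartment, a nuclear body marking cancer cells; inconclusive means readout between -30 and a set limit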;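 further: plate controls were DMSO wells for no effect and camptothecin positive control wells for full effect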
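Compounds are pinned in duplicate onto adhered PC3M cells stably expressing GFP-tagged PTB and incubated 16 h at 37 C. Cells are then fixed, nuclei stained with Hoechst, and PNC-positive cells counted.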
IMPase inh = cell-permeable inhibitors of inositol monophosphatase (IMPase) | P97697 | CHO-M1 cells, IP1 accumulation, HTRF TR-FRET ratio | inhibition (IP1 accumulation), % at 46.1 µM | 120,000 tested, under 10 active | AID 901; active means well fitted curve in the direction sought with a large enough effect in the signal ratio, not every such curve was filed as active; inconclusive means small, poorly fitted or top-dose-only effect, or a change in a side signal; inactive means no such curve, though single readings can be large or run the other way; the % refers to the signal ratio;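 further: cells stimulated with carbachol in lithium chloride buffer; plate controls were DMSO basal wells for no effect and reference inhibitor wells for full effect; higher means more IMPase inhibition seen as more IP1 and lower FRET ratio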
Target sequence (P97697 whole entry, looked up): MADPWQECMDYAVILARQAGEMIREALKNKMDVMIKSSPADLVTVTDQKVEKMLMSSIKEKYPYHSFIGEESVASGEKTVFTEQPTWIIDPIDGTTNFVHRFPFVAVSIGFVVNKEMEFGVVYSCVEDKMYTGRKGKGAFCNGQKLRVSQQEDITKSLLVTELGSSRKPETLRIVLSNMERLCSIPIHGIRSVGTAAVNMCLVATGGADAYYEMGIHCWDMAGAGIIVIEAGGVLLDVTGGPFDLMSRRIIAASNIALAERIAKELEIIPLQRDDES
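Measured: the HTRF emission ratio (665/620 nm) plus the 620 nm donor channel, each fitted to the Hill equation to give AC50. Cells were CHO-M1 given compounds up to 46 uM and a 30 min carbachol stimulation at 37C.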
NPSR antagonist = antagonists of human neuropeptide S receptor cAMP signaling | CHO-NPSR cells, cAMP TR-FRET, antagonist mode | Potency, µM (doses to about 38.3 µM), without a hit: at the highest dose activity change, negative = inhibition, hits mostly inhibitors | 1% of 220,000 active | AID 1461; active means well fitted curve in the direction sought with a large enough effect; inconclusive means small, poorly fitted or top-dose-only effect, or another doubt; inactive means no such curve, though single readings can be large; an effect the other way counts as inactive or inconclusive; further: potency means the concentration at half of the fitted maximal effect; nearly all actives have a fitted effect of over 50% in size
Active calls of the source: *; [ ] = another dose, or the depositor's remark. Sampled rows, rich in hits. Any-hit rate of the full collection: about 11%. Unless noted, the call rests on the fitted dose curve; in most records, active means well fitted inhibition curve with a large enough effect (not every such curve was filed as active); inconclusive means small, poorly fitted or top-dose-only effect, or another doubt; inactive means no such curve, though single readings can be large or run the other way. Unless noted, on the % scale 0 is the no-effect control and ±100 the full control effect.

Results for Cc1ccc(C)c(NC(=S)Nc2cccc3cnccc23)c1 ?
ALDH1A1 inh: 8.91µM*; IMPase Li cell: 13.1%; NPSR antagonist: 7.4%

What do the screens show for `COc1ccc(C2C(C#N)=C(N)OC3=C2C(=O)CC(C)(C)C3)cc1Cn1nc(C)c([N+](=O)[O-])c1C` (centres undefined)?
ALDH1A1 inh: 2.2%; IMPase Li cell: 5.7%; HPGD block: 1.2%; PNC inhibitor: 4.6; IMPase inh: 7.4; NPSR antagonist: -6.2%

Results for CC(=O)c1cccc(NC(=O)CCNS(=O)(=O)c2cccc3nonc23)c1 ?
ALDH1A1 inh: inconclusive; IMPase Li cell: 1.3%; NPSR antagonist: 2.1%

Results for CCC(C)n1c(-c2cccc(S(=O)(=O)N(CC)CC)c2)n[nH]c1=S (centres undefined) ?
ALDH1A1 inh: 12.6µM*; IMPase Li cell: 3.0%; NPSR antagonist: -24.1%

How did Cn1cc(C(=O)NC2C3CC4CC(C3)CC2C4)cn1 (centres undefined) do in these assays?
ALDH1A1 inh: 1.3%; IMPase Li cell: -4.1%; HPGD block: -26.9%; PNC inhibitor: -16.9; NPSR antagonist: 1.2%

What do the screens show for `Cc1ccc(/C=N/n2c(-c3cccs3)n[nH]c2=S)cc1`?
ALDH1A1 inh: inconclusive; IMPase Li cell: 12.4%[38.3 µM]; HPGD block: 4.47µM*; PNC inhibitor: 60.2; IMPase inh: 3.3; NPSR antagonist: inconclusive

Results for COCCN1C(=O)c2oc3ccccc3c(=O)c2C1c1ccc(O)c(OC)c1 (centres undefined) ?
ALDH1A1 inh: -4.4%; IMPase Li cell: 9.5%; HPGD block: -7.0%; PNC inhibitor: 75.6; IMPase inh: -10.7; NPSR antagonist: 5.7%

Results for c1cnc2ccc(C(c3nnnn3C3CCCCC3)N3CCCCC3)cc2c1 (centres undefined) ?
ALDH1A1 inh: inconclusive; IMPase Li cell: 14.1%; HPGD block: -12.5%; PNC inhibitor: -100.0*; IMPase inh: 1.5; NPSR antagonist: -14.9%[46.1 µM]

What do the screens show for `CC(C)C(=O)Nc1ccc(NC(=O)c2ccccn2)cn1`?
ALDH1A1 inh: inconclusive; PNC inhibitor: -15.9; IMPase inh: 6.3; NPSR antagonist: 2.3%[46.1 µM]

What do the screens show for `O=C(c1cn(-c2ccccc2)nc1-c1ccc(Br)cc1)N1CCOCC1`?
ALDH1A1 inh: -2.2%; IMPase Li cell: -2.2%; HPGD block: -6.2%; PNC inhibitor: -113.8*; NPSR antagonist: -2.9%

Results for COc1ccc2[nH]c3c(N4CC(C)OC(C)C4)ncnc3c2c1 (centres undefined) ?
ALDH1A1 inh: inconclusive; IMPase Li cell: -7.4%[38.3 µM]; HPGD block: inconclusive; PNC inhibitor: 28.2; IMPase inh: -6.9; NPSR antagonist: -11.7%[46.1 µM]

How did COC(=O)c1c(C(=O)OC)c(-c2ccc(C)cc2)n2c1CS(=O)C2 (centres undefined) do in these assays?
ALDH1A1 inh: 2.6%; IMPase Li cell: -4.5%[38.3 µM]; HPGD block: -6.4%; PNC inhibitor: 26.9; IMPase inh: -2.8; NPSR antagonist: inconclusive

How did Cn1cc(Cl)c(C(=O)N/N=C/c2ccc(OS(=O)(=O)c3ccccc3)cc2)n1 do in these assays?
ALDH1A1 inh: inconclusive; IMPase Li cell: 17.5%; HPGD block: inconclusive; PNC inhibitor: -100.0*; IMPase inh: 5.3; NPSR antagonist: -20.6%[46.1 µM]

Results for CCCCN(C(=O)c1cc(=O)[nH]c2ccccc12)c1c(N)n(CCC)c(=O)[nH]c1=O ?
ALDH1A1 inh: 4.5%; NPSR antagonist: -18.7%

Results for CCCCNc1nnc(CCn2nc(C)c(Br)c2C)s1 ?
ALDH1A1 inh: 10.5%; IMPase Li cell: -6.7%; HPGD block: -20.7%; PNC inhibitor: 19.9; NPSR antagonist: 11.2%

How did CC(=O)NC(=S)Nc1ccc(N2CCOCC2)c(S(=O)(=O)Nc2cc(Cl)ccc2Cl)c1 do in these assays?
ALDH1A1 inh: 0.355µM*; IMPase Li cell: 8.7%; NPSR antagonist: -14.1%

What do the screens show for `Cc1ccc(-c2nc3ncccn3c2Nc2ccc3c(c2)OCO3)o1`?
ALDH1A1 inh: inconclusive; IMPase Li cell: 35.3%; HPGD block: -20.2%; PNC inhibitor: -118.9*; IMPase inh: 18.6; NPSR antagonist: -15.8%

How did O=c1[nH]c(NCCO)nc2c1C1(CCCC1)Cc1ccccc1-2 do in these assays?
ALDH1A1 inh: inconclusive; IMPase Li cell: -2.6%[38.3 µM]; HPGD block: inconclusive; PNC inhibitor: 93.1; IMPase inh: -11.2; NPSR antagonist: -3.2%[46.1 µM]

Results for Cc1nn(-c2ccccc2)c(Cl)c1C(=O)NCC(=O)O ?
ALDH1A1 inh: 9.7%; IMPase Li cell: 9.6%; HPGD block: -5.4%; PNC inhibitor: inconclusive; IMPase inh: -9.3; NPSR antagonist: -4.4%[46.1 µM]

Results for Cc1ccc(-n2c(N)c(C(=O)NCc3cccnc3)sc2=S)cc1 ?
ALDH1A1 inh: inconclusive; IMPase Li cell: 12.8%[38.3 µM]; HPGD block: 25.1µM*; PNC inhibitor: -6.5; IMPase inh: 0.8; NPSR antagonist: -3.6%[46.1 µM]

What do the screens show for `N#Cc1ccccc1Cn1c(=O)n(Cc2ccc(C(=O)NCc3ccco3)cc2)c(=O)c2sccc21`?
ALDH1A1 inh: 25.1µM*; IMPase Li cell: 8.1%; HPGD block: -7.4%; PNC inhibitor: 96.7; IMPase inh: 5.9; NPSR antagonist: -12.8%

How did Cn1cc(Cl)c(-c2n[nH]c(=S)n2-c2ccccc2)n1 do in these assays?
ALDH1A1 inh: -13.0%; IMPase Li cell: 11.2µM*; HPGD block: -18.7%; PNC inhibitor: 21.7; NPSR antagonist: -29.5%

How did CCOC(=O)c1cnc(-n2nc(C)cc2C)nc1Nc1ccc(OC)cc1 do in these assays?
ALDH1A1 inh: -10.1%; IMPase Li cell: 9.6%; HPGD block: -4.5%; PNC inhibitor: 5.9; IMPase inh: 10.1; NPSR antagonist: inconclusive

What do the screens show for `Cc1ccc(-n2c(N)c(C(=O)Nc3ccccc3F)sc2=S)cc1C`?
ALDH1A1 inh: 10µM*; IMPase Li cell: 7.7%; NPSR antagonist: -20.3%

What do the screens show for `Cc1ccc(NC(=O)CSC2=NCCN2)cc1`?
ALDH1A1 inh: 7.0%; IMPase Li cell: -1.6%; HPGD block: 5.3%; PNC inhibitor: -28.2; IMPase inh: 1.1; NPSR antagonist: 21.3%

What do the screens show for `CCOC(=O)c1cc(-c2ccc(OC)cc2)nn1-c1ccccc1C(=O)O`?
NPSR antagonist: -13.5%

What do the screens show for `COC(=O)C1CCN(C(=O)COc2ccc(Cl)cc2)CC1`?
ALDH1A1 inh: -14.7%; IMPase Li cell: 15.5%[38.3 µM]; HPGD block: 0.2%; PNC inhibitor: -7.8; IMPase inh: 7.8; NPSR antagonist: -10.9%[46.1 µM]

Results for CCc1cc(C(C)=O)c(O)cc1OCCCCCC(C)(C)c1nn[nH]n1 ?
ALDH1A1 inh: inconclusive; IMPase Li cell: 4.5%; HPGD block: 20µM*

What do the screens show for `CC1=CC(=C(C#N)C#N)C=C(C)N1CCN1CCN(C(=O)Nc2ccc(Cl)c(Cl)c2)CC1`?
ALDH1A1 inh: inconclusive; IMPase Li cell: inconclusive; HPGD block: inconclusive; PNC inhibitor: -24.4; NPSR antagonist: -14.5%

Results for Cc1nnc(SCc2cn3ccsc3n2)n(N)c1=O ?
ALDH1A1 inh: 6.2%; IMPase Li cell: 5.5%[38.3 µM]; HPGD block: 4.3%; PNC inhibitor: -27.3; IMPase inh: 4.2; NPSR antagonist: 4.3%[46.1 µM]
